Data as given in PubChem BioAssay (NCATS).
Inconclusive results are not listed. Activity calls are given as the source filed them. Calls come from the whole dose curve; as a rule, active = well fitted curve in the direction sought with a large enough effect; inconclusive = small, poorly fitted or top-dose-only effect, or another doubt; inactive = no such curve, though single readings can be large; an effect the other way counts as inactive or inconclusive.

test system: not listed separately; experiment: Viability counterscreen for agonist of constitutive androstane receptor (CAR) against the NCATS DSHEA and TCM libraries (AID 1794838); conditions: HepG2 cell viability counterscreen, CAR agonist assay, co-treated with 0.75 µM CAR antagonist; series mostly up to 40 µM; activity change, negative = cytotoxicity: at the top concentration;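 note: cells exposed to compound for 24 h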
How it was run: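 Cell viability, from CellTiter-Fluor fluorescence (405/540 nm), was scored after a 24 h, 37C exposure of HepG2 cells carrying CYP2B6 reporter and hCAR to test substances in presence of 0.75 uM PK11195.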
Note: 0% is about no effect.

Compound	activity change, negative = cytotoxicity
C[C@H]1[C@H](C)CC[C@]2(C(=O)O)CC[C@]3(C)C(=CC[C@@H]4[C@@]5(C)C[C@@H](O)[C@H](O)[C@@](C)(CO)[C@@H]5CC[C@]43C)[C@H]12	-6.78% (inactive)
CC1=C(/C=C/C(C)=C/C=C/C(C)=C/C=C/C=C(C)/C=C/C=C(C)/C=C/C2=C(C)CCCC2(C)C)C(C)(C)CCC1	20.6% (inactive)
CC1=C(/C=C/C(C)=C/C=C/C(C)=C/CO)C(C)(C)CCC1	7.09% (inactive)

target: Nuclear receptor subfamily 1 group I member 3 (Homo sapiens) (UniProt Q14994); experiment: Primary qHTS for agonist of constitutive androstane receptor (CAR) against the NCATS DSHEA and TCM libraries (AID 1794839); conditions: CAR agonist reporter cells, qHTS luminescence, CAR antagonist co-added at 0.75 µM; series mostly up to 40 µM; activation: at the top concentration;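 note: HepG2 cells expressing human CAR with a CYP2B6 reporter plus PK11195 antagonist; luciferase reporter luminescence read with ONE-Glo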
Sequence (Q14994 whole entry, looked up): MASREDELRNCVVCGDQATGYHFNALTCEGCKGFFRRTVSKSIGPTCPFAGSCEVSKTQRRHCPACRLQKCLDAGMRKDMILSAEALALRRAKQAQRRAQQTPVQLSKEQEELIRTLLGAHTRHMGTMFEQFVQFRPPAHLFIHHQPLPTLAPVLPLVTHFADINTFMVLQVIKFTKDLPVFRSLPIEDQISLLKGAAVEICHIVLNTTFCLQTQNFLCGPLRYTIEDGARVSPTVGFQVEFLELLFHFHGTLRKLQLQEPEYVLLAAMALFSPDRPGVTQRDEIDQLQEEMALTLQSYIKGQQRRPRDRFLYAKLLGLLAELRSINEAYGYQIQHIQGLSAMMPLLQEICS
How it was run: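 Agonist mode in presence of hCAR antagonist PK11195 (0.75 µM final): test substances, 24 h, 37 °C, on HepG2-CYP2B6-hCAR cells. Same-well readouts: fluorescence viability, then ONE-Glo luminescence; CITCO as reference agonist.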

Compound	activation
C[C@H]1[C@H](C)CC[C@]2(C(=O)O)CC[C@]3(C)C(=CC[C@@H]4[C@@]5(C)C[C@@H](O)[C@H](O)[C@@](C)(CO)[C@@H]5CC[C@]43C)[C@H]12	-24.3% (inactive)
CC1=C(/C=C/C(C)=C/C=C/C(C)=C/C=C/C=C(C)/C=C/C=C(C)/C=C/C2=C(C)CCCC2(C)C)C(C)(C)CCC1	-6.12% (inactive)
CCCCCCCC(=O)O	-17.7% (inactive)

test system: not listed separately; experiment: HepG2 viability counterscreen (readout 2: ATP content) against the NCATS DSHEA and TCM libraries (AID 1794840); conditions: ATP content luminescence; series mostly up to 27.3 µM; activity change, negative = cytotoxic: at the top concentration;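 note: HepG2 cells exposed to substances for about 24 h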
How it was run: (§1)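 Readout 1: cellular protease activity, GF-AFC substrate (25 uM final, 30 min, fluorescence 380/510 nm). Readout 2: ATP content by CellTiter-Glo luminescence after 30 min at RT. Both follow ~24 h exposure of HepG2 cells (1,000/well) to substances.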

Compound	activity change, negative = cytotoxic
C[C@H]1[C@H](C)CC[C@]2(C(=O)O)CC[C@]3(C)C(=CC[C@@H]4[C@@]5(C)C[C@@H](O)[C@H](O)[C@@](C)(CO)[C@@H]5CC[C@]43C)[C@H]12	4.74% (inactive)
Oc1cc(O)c2c(c1)OC(c1ccc(O)c(O)c1)C(O)C2 (centres undefined)	-21.6% (inactive)
CC1=C(/C=C/C(C)=C/C=C/C(C)=C/C=C/C=C(C)/C=C/C=C(C)/C=C/C2=C(C)CCCC2(C)C)C(C)(C)CCC1	-0.719% (inactive)
CC1=CCC(C(C)(C)O)CC1 (centres undefined)	-4.23% (inactive)
CCCCCCCC(=O)O	3.06% (inactive)
CC1=C(/C=C/C(C)=C/C=C/C(C)=C/CO)C(C)(C)CCC1	-4.77% (inactive)
Cc1c(C)c2c(c(C)c1O)CC[C@@](C)(CCC[C@H](C)CCC[C@H](C)CCCC(C)C)O2	16.9% (inactive)

test system: not listed separately; experiment: HepG2 viability counterscreen (readout 1: protease activity) against the NCATS DSHEA and TCM libraries (AID 1794841); conditions: qHTS concentration series; series mostly up to 27.3 µM; activity change, negative = inhibition: at the top concentration;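 note: cells exposed to compounds for about 24 h before the protease read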
How it was run: as §1

Compound	activity change, negative = inhibition
C[C@H]1[C@H](C)CC[C@]2(C(=O)O)CC[C@]3(C)C(=CC[C@@H]4[C@@]5(C)C[C@@H](O)[C@H](O)[C@@](C)(CO)[C@@H]5CC[C@]43C)[C@H]12	2.72% (inactive)
CC1=C(/C=C/C(C)=C/C=C/C(C)=C/C=C/C=C(C)/C=C/C=C(C)/C=C/C2=C(C)CCCC2(C)C)C(C)(C)CCC1	4.37% (inactive)
CC1=CCC(C(C)(C)O)CC1 (centres undefined)	21.9% (inactive)
CCCCCCCC(=O)O	13.6% (inactive)
CC1=C(/C=C/C(C)=C/C=C/C(C)=C/CO)C(C)(C)CCC1	15.2% (inactive)
Cc1c(C)c2c(c(C)c1O)CC[C@@](C)(CCC[C@H](C)CCC[C@H](C)CCCC(C)C)O2	-2.51% (inactive)
